Records with an inconclusive call do not appear. A number with no mark means an inactive call. Unless noted, the call rests on the fitted dose curve.
Assay: qHTS assay to identify small molecule agonists of H2AX - cell viability counter screen (AID 1224847);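 further: wild-type CHO-K1 cells; top concentration of the series differs between compounds; nearly all actives have a fitted effect of over 30% in size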
Details: CHO-K1 viability, CellTiter-Glo luminescence, 3 h; series mostly up to 154 µM; activity change, negative = cytotoxicity: at the top concentration
How it was run: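 Counter-screen for viability: CellTiter-Glo ATP luminescence read after 3 h compound treatment (15-point titration, 0.76% DMSO final) of CHO-K1 cells at 37C, with 30 min room-temperature reagent incubation.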
For `CCC(=O)OC1(c2ccccc2)CCN(C)CC1`, the “activity change, negative = cytotoxicity” value was -8.78%.
With `CCCCOC(C)=O` the “activity change, negative = cytotoxicity” value was 0.881%.
In the case of `COC1=CC(=O)O[C@@H](/C=C/c2ccccc2)C1`, the “activity change, negative = cytotoxicity” value is reported as 0.814%.
With `CCC(C(N)=O)N1CCCC1=O` (stereo not given) the “activity change, negative = cytotoxicity” value was -0.91% [at 70.9 µM].
With `O=C(O)CBr` the “activity change, negative = cytotoxicity” value was 2.15%.
For `CCCN1CCC[C@@H]2Cc3nc(N)ncc3C[C@H]21`, the “activity change, negative = cytotoxicity” value was -11.7% [at 70.9 µM].
In the case of `CC(C)c1ccc(O)cc1`, the “activity change, negative = cytotoxicity” value is reported as -0.248%.
With `CC1N=C(N)OC1c1ccccc1` (stereo not given) the “activity change, negative = cytotoxicity” value was -9.98%.
With `CCCOc1nn(C(=O)NS(=O)(=O)c2ccccc2C(=O)OC)c(=O)n1C` the “activity change, negative = cytotoxicity” value was 4.64%.
With `COC(=O)[C@@H](N)CCCN/C(N)=N/[N+](=O)[O-]` the “activity change, negative = cytotoxicity” value was 3.31% [at 70.9 µM].
For `CCN[C@@H](C)Cc1cccc(C(F)(F)F)c1`, the “activity change, negative = cytotoxicity” value was -5.09% [at 70.9 µM].
For `O=c1[nH]oc2c1CCNC2`, the “activity change, negative = cytotoxicity” value was -1.18% [at 70.9 µM].
With `CC(C)(C)C(=O)Cl` the “activity change, negative = cytotoxicity” value was -1.74%.
For `CCCOC(=O)Cc1ccc(OCC(=O)N(CC)CC)c(OC)c1`, the “activity change, negative = cytotoxicity” value was -5.96% [at 70.9 µM].
Molecule `Cc1ccc2c(c1)C1CN(C)CCC1N2` (stereo not given) has an activity change, negative = cytotoxicity of -2.09% [at 31.6 µM].
For `C=CCN1CC[C@]23CCCC[C@H]2[C@H]1Cc1ccc(O)cc13`, the “activity change, negative = cytotoxicity” value was -2.2% [at 70.9 µM].
With `O=C(Cl)C(Cl)Cl` the “activity change, negative = cytotoxicity” value was 3.11%.
With `CCOC1Oc2ccc(OS(C)(=O)=O)cc2C1(C)C` (stereo not given) the “activity change, negative = cytotoxicity” value was -10.6%.
Molecule `Brc1c(Br)c(Br)c(Br)c(Br)c1Br` has an activity change, negative = cytotoxicity of -1.61% [at 14 µM].
With `CCC1(c2cccc(O)c2)CCCCN(C)C1` (stereo not given) the “activity change, negative = cytotoxicity” value was -4.61% [at 70.9 µM].
For `CCN[C@@H](C)Cc1ccccc1`, the “activity change, negative = cytotoxicity” value was -1.44%.
In the case of `CC1NCCOC1c1ccccc1` (stereo not given), the “activity change, negative = cytotoxicity” value is reported as -0.88% [at 70.9 µM].
In the case of `CC(C)(N)Cc1ccc(Cl)cc1`, the “activity change, negative = cytotoxicity” value is reported as -3.62% [at 70.9 µM].
In the case of `Oc1ccc2c3c1O[C@H]1[C@@H](O)C=C[C@H]4[C@@H](C2)NCC[C@@]341`, the “activity change, negative = cytotoxicity” value is reported as 0.892%.
For `N[C@@H]1C[C@H]1c1ccccc1`, the “activity change, negative = cytotoxicity” value was 0.0806% [at 70.9 µM].
In the case of `CCOC(=O)c1ncn2c1CN(C)C(=O)c1c(I)cccc1-2`, the “activity change, negative = cytotoxicity” value is reported as 2.73% [at 70.9 µM].
For `O=P(O)(O)c1ccccc1`, the “activity change, negative = cytotoxicity” value was -3.28%.
In the case of `CCCCCCC1CCOC1=O` (stereo not given), the “activity change, negative = cytotoxicity” value is reported as 0.398%.
With `Clc1cc2c(cc1Cl)Oc1cc(Cl)c(Cl)cc1O2` the activity change, negative = cytotoxicity was -1.16% [at 0.582 µM].
In the case of `O=C(O)C(Br)(Br)Br`, the “activity change, negative = cytotoxicity” value is reported as 0.483%.
In the case of `CCCN1CCC[C@@H]2Cc3[nH]ncc3C[C@H]21`, the “activity change, negative = cytotoxicity” value is reported as 0.424% [at 70.9 µM].

Assay: qHTS assay to identify small molecule antagonists of the estrogen related receptor (ERR) signaling pathway from Tox21 library (AID 1224848; active means well fitted inhibition curve with a large enough effect in the repeat runs; further: nearly all actives have a fitted effect of over 50% in size)
Details: ERR reporter cell line, luciferase antagonist mode, 18 h; series mostly up to 92.4 µM; activity, negative = inhibition: at the top concentration
How it was run: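 Quantitative high-throughput format: ERR reporter cells (2,000/well) pre-incubated 6 h, treated 18 h at 37 C with compounds in DMSO alongside positive and negative controls, then read by ONE-Glo luminescence.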
With `COC1=CC(=O)O[C@@H](/C=C/c2ccccc2)C1` the “activity, negative = inhibition” value was 20.4%.
In the case of `O=C(O)CBr`, the “activity, negative = inhibition” value is reported as -0.0796%.
In the case of `CCCN1CCC[C@@H]2Cc3nc(N)ncc3C[C@H]21`, the “activity, negative = inhibition” value is reported as 6.35% [at 42.5 µM].
With `CC(C)c1ccc(O)cc1` the “activity, negative = inhibition” value was -0.936%.
For `[P]#[In]`, the “activity, negative = inhibition” value was 5.79%.
For `O=c1[nH]oc2c1CCNC2`, the “activity, negative = inhibition” value was 0.793% [at 42.5 µM].
`Cc1ccc2c(c1)C1CN(C)CCC1N2` (stereo not given) gave an activity, negative = inhibition of 10.8% [at 19 µM].
With `C=CCN1CC[C@]23CCCC[C@H]2[C@H]1Cc1ccc(O)cc13` the “activity, negative = inhibition” value was 9.09% [at 42.5 µM].
In the case of `CCN[C@@H](C)Cc1ccccc1`, the “activity, negative = inhibition” value is reported as 16.5%.
In the case of `CCOC(=O)C(SP(=S)(OC)OC)c1ccccc1` (stereo not given), the “activity, negative = inhibition” value is reported as -23.5%.
In the case of `CC1NCCOC1c1ccccc1` (stereo not given), the “activity, negative = inhibition” value is reported as 0.257% [at 42.5 µM].
With `CCCCCCC1CCOC1=O` (stereo not given) the “activity, negative = inhibition” value was 0.153%.
With `O=C(O)C(Br)(Br)Br` the “activity, negative = inhibition” value was 0.864%.
In the case of `CCCN1CCC[C@@H]2Cc3[nH]ncc3C[C@H]21`, the “activity, negative = inhibition” value is reported as 1.57% [at 42.5 µM].

Reference: PubChem BioAssay (Tox21)
On the % scale 0 is the no-effect control and ±100 the full control effect.
